D1 potentiator – human D1 dopamine receptor positive modulation | P21728 | HEK293 TREx D1 cells, calcium flux, dopamine EC20 potentiation | potentiation, % at 10 µM | 360,000 compounds, 0.036% hits | AID 504651; in the data active means potentiation above about 30%; further: 0% is about no effect
D1 antagonist – human D1 dopamine receptor antagonism | P21728 | AID 504652 | activity change, negative = inhibition, % at 10 µM | HEK293 TREx D1 cells, calcium flux, dopamine EC80; active compounds read low | 360,000 compounds, 3.2% hits; in the data active means activity change below about -30%; further: on the % scale 0 is the no-effect control and ±100 the full control effect
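Inducible Hek293 Trex D1 cells (tetracycline, overnight, 30 C). Calcium dye 30–90 min RT. Antagonist mode: EC80 dopamine added after 180 s compound read.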
TRHR ag – agonists of human TRH receptor | AID 493084 | activation, % at 2 µM | 360,000 compounds, 0.18% hits | TRHR cells, calcium flux fluo-8, FDSS agonist mode; further: 0% is about no effect
Target sequence (P34981 whole entry, looked up): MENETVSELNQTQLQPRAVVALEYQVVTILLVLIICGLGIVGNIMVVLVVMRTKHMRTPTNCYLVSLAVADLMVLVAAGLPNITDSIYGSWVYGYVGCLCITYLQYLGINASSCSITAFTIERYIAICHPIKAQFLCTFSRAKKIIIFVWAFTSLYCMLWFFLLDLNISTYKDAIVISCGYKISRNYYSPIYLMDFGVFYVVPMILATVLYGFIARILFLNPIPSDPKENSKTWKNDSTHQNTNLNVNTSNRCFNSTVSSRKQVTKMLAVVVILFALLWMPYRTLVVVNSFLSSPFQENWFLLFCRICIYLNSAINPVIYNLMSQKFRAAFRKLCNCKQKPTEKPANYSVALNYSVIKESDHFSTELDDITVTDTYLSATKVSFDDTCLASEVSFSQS
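Agonist-mode FDSS calcium read (Ex 480/Em 530, 1 s cycles) in 1536-well TRHR cells with fluo-8 dye, after 10-cycle baseline and 23 nL compound addition; TRH at EC20 (10 nM final) added afterwards for the enhancer phase.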
LDHA block – blocks human lactate dehydrogenase A. purified LDHA, NADH/diaphorase-resazurin fluorescence; active compounds read low. P00338. AID 1347041. activity change, % (values are at about 110 or 230 µM). 480,000 compounds, 0.15% hits; in the data active means activity change below about -30%;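 further: plate controls were DMSO wells for no effect and wells without enzyme for full effect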
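Remaining NADH was detected by diaphorase (0.133 mg/mL) converting 37 µM resazurin to fluorescent resorufin, read at 0 and 20 minutes. The preceding 5-minute room-temperature reaction used 2 nM LDHA, 0.2 mM sodium pyruvate and 0.06 mM NADH at pH 7.4.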
D1 ag – agonists of human D1 dopamine receptor; 360,000 compounds, 1% hits; activation, % at 2 µM; AID 504660; HEK293 T-REx D1 cells, calcium flux, agonist mode; P21728; further: 0% is about no effect
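Agonism was scored from calcium flux recorded over 180 s (1 read/s) after pintool compound addition, following a 10-cycle baseline. Cells were inducible force-coupled HEK293 TREx D1, plated overnight at 30 C and loaded with no-wash calcium dye.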
TRHR PAM – allosteric enhancers of human TRH receptor | P34981 | AID 493056 | TRHR cells, fluo-8 calcium fluorescence, EC20 TRH enhancement | 360,000 compounds, 0.66% hits | enhancement, % at 2 µM; in the data active means enhancement above about 30%; further: 0% is about no effect
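TRHR-expressing cells loaded with fluo-8 calcium dye were read kinetically (ex 480/em 530) during compound addition, then stimulated with an EC20 of TRH (10 nM final). Enhancement of the Gq-mediated intracellular calcium response was scored.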
Active calls of the source: *; . = not tested or not shown; ! = not active in a repeat. Shown are actives, neighbours in structure and some others; about 3.6% of the full set was active somewhere. Unless noted, no stated cut-off is given here; in the data, active means activation above about 30%; inactive means the rest.

SMILES	D1 potentiator	D1 antagonist	TRHR ag	LDHA block	D1 ag	TRHR PAM
N#Cc1c(C(F)(F)F)cc(-c2cccs2)nc1SCC(=O)Nc1ccccc1F	-0.6	-8.0	-1.6	-8.1	8.0	2.1
COc1ccc(CNc2ccc(Br)cc2)cc1	0.3	-9.3	0.2	-2.9	4.5	5.2
O=C(NCCCN1CCOCC1)c1ccc2nc(Cc3ccccc3F)oc2c1	-3.2	-1.3	1.6	-0.3	2.5	20.5
CCC(=O)N1CC2(CC(c3cccc(NC(=O)COc4ccc(Cl)cc4)c3)=NO2)C[C@@H]1C(N)=O (stereo partly drawn)	6.0	-53.1*	-0.1	.	3.1	0.0
CCNC(=S)N/N=C1\CC2CC=CC12 (stereo not drawn)	.	.	.	0.5	.	.
COc1cc(OC)c(-c2nc3cnccc3n2C)cc1OC	3.0	-7.5	-0.1	-1.9	1.0	18.3
COC(=O)c1ccccc1NC(=O)NCc1nc(-c2ccc(C)cc2)oc1C	.	.	.	7.2	.	.
CC(C(=O)N1CCCCC1)N1C(=O)c2ccccc2C1=O (stereo not drawn)	-1.8	-4.9	-0.8	-4.8	0.7	-3.7
CC(Sc1n[nH]c(-c2cccs2)n1)C(=O)Nc1ccc(F)cc1 (stereo not drawn)	.	.	.	-2.7	.	.
CCCCCCNC(=O)CC(c1ccccc1)c1cc(Br)ccc1O (stereo not drawn)	-1.6	13.9	-0.1	-2.0	7.0	8.5
Cc1ccc2cccc(OCCOCCOc3ccccc3Br)c2n1	5.3	14.6	0.2	-0.1	3.2	5.1
NC(=O)c1ccc(N2CCN(c3ccccc3O)CC2)c([N+](=O)[O-])c1	-9.3	-56.2*	-0.5	13.1	19.2	6.3
CC(C)c1ccc(C(=O)NNC(=O)C2C3CCC(C3)C2C(=O)O)cc1 (stereo not drawn)	-3.5	-74.8*	-0.7	.	-0.2	-1.1
COc1ccc(CNC(=O)COC(=O)CO/N=C(\C)c2ccc3c(c2)OCO3)cc1	-6.0	-33.1*	-1.4	-2.6	-1.1	7.8
COc1ccc(OC)c(C(=O)NC(CC(N)=O)c2ccc(NCc3ccccn3)c([N+](=O)[O-])c2)c1 (stereo not drawn)	2.1	-20.5	0.1	6.0	1.7	-1.3
CC(=O)c1ccc(N2CCN(C(=O)c3n[nH]c4ccccc34)CC2)cc1	1.4	-33.1*	-0.6	-10.4	6.8	-2.6
O=C(Cc1cccc(C(F)(F)F)c1)Nc1cc(S(=O)(=O)N2CCOCC2)ccc1N1CCCC1	-23.5	-43.3*	1.6	-6.3	1.3	-17.0
O=C(O)C/C(=C/c1ccc(C(=O)O)cc1)c1nc2ccccc2s1	.	.	.	-0.1	.	.
COc1ccc2oc(C(=O)OCC(=O)Nc3ccc(N4CCOCC4)cc3)c(C)c2c1	-19.8	-30.9*	0.3	-3.1	0.5	2.0
Cc1ccc(SCc2cc(=O)[nH]c(SCC(=O)Nc3cc(Cl)ccc3Cl)n2)cc1	6.6	-34.2*	0.0	-6.5	-3.1	6.3
CCOC(=O)C1CCCN(S(=O)(=O)Cc2ccccc2)C1 (stereo not drawn)	-7.4	-64.0*	-0.7	-5.0	1.3	11.6
COc1ccc(C(=O)Nc2ccc(NC(=O)c3cccs3)cn2)cc1	-8.2	-34.8*	0.7	-2.8	17.2	4.5
CCn1c(/C=C/c2ccccc2)nc2ccccc21	-9.5	-39.4*	0.0	-1.1	-1.0	-5.4
Cn1nc(C(=O)NCc2cccs2)c2ccccc2c1=O	-5.0	-41.1*	0.8	-2.8	2.3	-1.7
COc1ccc(-c2noc(CNC(=O)c3cc4cccc(OC)c4o3)n2)cc1	.	.	.	11.0	.	.
SMILES	D1 potentiator	D1 antagonist	TRHR ag	LDHA block	D1 ag	TRHR PAM
CCn1ncc(S(=O)(=O)Nc2cccnc2)c1C	-10.5	-41.0*	0.5	-6.7	2.0	-9.7
CCn1ccc2cc(S(=O)(=O)N3CCC(C(=O)NCCc4ccccc4Cl)CC3)ccc21	2.5	-39.8*	-0.2	-3.4	2.9	1.3
CC(=O)Cc1nsc(NC(=O)c2ccc(-c3cc(Cl)ccc3Cl)o2)n1	9.2	-12.8	-0.6	-7.1	5.7	-9.2
CC(NC(=O)[C@H](Cc1c[nH]c2ccccc12)NC(=O)[C@@H]1Cc2ccccc2CN1)c1ccccc1 (stereo partly drawn)	5.1	-4.8	0.1	-3.6	7.7	30.2*
CCOc1ccc(C(=O)CCC(=O)Nc2ccc(C)c(S(=O)(=O)N3CCCCC3)c2)cc1	-3.0	1.8	-0.5	0.2	3.4	13.5
Cc1ccc(CNC(=O)c2ccc(OCC3CCCO3)cc2)cc1 (stereo not drawn)	-5.8	-70.7*	-0.4	-0.8	2.0	6.2
COc1ccc(C(C)=O)cc1Cn1cnc2c(cnn2C)c1=O	4.2	3.7	0.1	-5.2	2.8	0.4
CC1CCc2cc(F)cc3c(O)c(C(=O)NCC4CCCO4)c(=O)n1c23 (stereo not drawn)	3.2	-76.8*	0.5	9.1	1.4	2.1
CC(NC(=O)C1CCCN(S(=O)(=O)c2cccs2)C1)c1ccccc1 (stereo not drawn)	-1.4	-26.0	-0.3	-1.9	30.4*	7.1
Cc1ccc(-n2c(C)cc(/C=N/NC(=O)Cn3c4ccccc4c(=O)c4ccccc43)c2C)cc1	5.5	7.3	-0.6	-0.7	1.1	32.6*
Cc1ccc(-c2nn(C)c(=O)c3c2CCCC3)cc1S(=O)(=O)N1CCCCCC1	.	.	.	-1.5	.	.
C=CCNCCCOc1ccc(C)cc1Br	-4.6	21.8	1.0	-8.0	6.1	16.4
N#Cc1nc(-c2ccc(F)cc2)oc1NCc1ccc(Cl)cc1	.	.	.	5.0	.	.
COc1cccc(-c2nc(N(C)C3CCCCC3)c3ccccc3n2)c1O	.	.	.	-4.9	.	.
CC(C)OC(=O)/C(C#N)=C/c1c[nH]c2ccccc12	-3.2	-11.3	0.4	-32.5*!	-0.9	-3.3
C=CCNC(=O)c1nc(-c2cccc3[nH]ccc23)no1	.	.	.	6.5	.	.
O=C1CCCC2=C1C(c1ccc(Cl)cc1)CC(=O)N2c1ccc(F)cc1 (stereo not drawn)	.	.	.	-2.9	.	.
CCNc1c(NS(=O)(=O)c2cc(C)cc(C)c2)c(=O)oc2ccccc12	.	.	.	-4.9	.	.
O=C(CCc1ncc(-c2ccc(Cl)cc2)o1)NCc1cccc(Cl)c1	.	.	.	-7.3	.	.
O=C(Oc1ccc(Cl)cc1)c1ccc(COC(=O)c2cnccn2)cc1	7.1	-30.7*	0.0	0.0	6.6	-2.6
COc1ccc(CCNC(=O)c2cc(S(=O)(=O)N(C)c3ccccc3)ccc2Cl)cc1	-3.6	-56.1*	0.7	-1.8	12.0	-9.5
O=C(OCCN1C(=O)c2ccccc2C1=O)c1cc(S(=O)(=O)N2CCOCC2)ccc1Cl	-1.6	-20.8	0.0	0.2	0.7	-1.5

High-throughput results deposited in PubChem BioAssay by National Center for Advancing Translational Sciences (NCATS).
